Data on 11 molecules can be found in ChEMBL document CHEMBL3988442, “University of Dundee, Small-Polar-MMV Screening Library” (2021).

For some of these results: Results with a measured potency or affinity are listed apart.

Set-up in all cases: scale not given: direction of the effect not stated beside the values
Assay [1] concerns the target Protein translocase subunit SecA (Escherichia coli (strain K12)) (UniProt P10408). Briefly: Assay to Identify E. coli SecA ATPase Inhibitors. It is filed as functional. The conditions noted are these: 30 µM.
The target of assay [2] is T1, Ubiquitin-activating enzyme e1, putative (Leishmania donovani (strain BPK282A1)) (UniProt E9BSI1).
T1 sequence (whole entry): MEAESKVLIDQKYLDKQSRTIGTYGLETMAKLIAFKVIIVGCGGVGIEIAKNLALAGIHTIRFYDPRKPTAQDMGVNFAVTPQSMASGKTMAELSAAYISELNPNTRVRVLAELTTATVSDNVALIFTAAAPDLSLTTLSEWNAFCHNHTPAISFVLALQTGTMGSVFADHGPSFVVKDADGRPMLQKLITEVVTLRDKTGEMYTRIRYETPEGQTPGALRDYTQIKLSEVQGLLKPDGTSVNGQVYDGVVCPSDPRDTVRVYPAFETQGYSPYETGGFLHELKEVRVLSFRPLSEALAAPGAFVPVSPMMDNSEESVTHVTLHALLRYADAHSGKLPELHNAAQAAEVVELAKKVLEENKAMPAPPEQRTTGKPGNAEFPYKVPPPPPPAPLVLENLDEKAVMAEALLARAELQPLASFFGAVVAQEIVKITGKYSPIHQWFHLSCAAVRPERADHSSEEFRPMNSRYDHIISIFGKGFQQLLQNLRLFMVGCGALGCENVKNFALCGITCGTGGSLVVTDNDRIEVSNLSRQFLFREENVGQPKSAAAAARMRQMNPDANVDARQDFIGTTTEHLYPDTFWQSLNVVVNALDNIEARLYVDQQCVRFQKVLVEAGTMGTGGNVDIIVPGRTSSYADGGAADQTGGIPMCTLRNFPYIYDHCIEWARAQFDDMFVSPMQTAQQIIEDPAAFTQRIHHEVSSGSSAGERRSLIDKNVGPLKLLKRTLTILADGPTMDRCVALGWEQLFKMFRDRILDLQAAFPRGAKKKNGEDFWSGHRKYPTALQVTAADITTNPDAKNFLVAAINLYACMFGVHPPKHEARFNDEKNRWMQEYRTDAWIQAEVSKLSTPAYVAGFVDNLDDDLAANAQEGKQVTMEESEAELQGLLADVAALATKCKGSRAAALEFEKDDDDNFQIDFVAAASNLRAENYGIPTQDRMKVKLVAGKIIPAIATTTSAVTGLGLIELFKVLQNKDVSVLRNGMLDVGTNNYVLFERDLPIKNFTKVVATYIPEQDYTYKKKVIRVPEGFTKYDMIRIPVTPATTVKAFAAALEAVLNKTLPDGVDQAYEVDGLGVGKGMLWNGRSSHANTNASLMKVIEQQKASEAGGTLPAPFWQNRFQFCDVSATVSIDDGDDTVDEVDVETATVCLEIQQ
Briefly: Leishmania donovani Ubiquitin Activating Enzyme (LdE1). Format: functional. The conditions noted are these: 30 µM.

For assay [3], the target named is AMP-activated protein kinase, AMPK (Homo sapiens) (UniProt P54646+O43741+P54619+Q9UGJ0+Q9Y478+Q13131+Q9UGI9). Nature of the assay: AMP-dependent Kinase enzyme assay. An in vitro enzyme assay that detects ADP turnover that is directly proportional to AMPK activity. This uses naive AMPK that is activated during the assay with MK-8722. It is filed as functional. Conditions: 30 µM.

Assay [4] addresses Sialic acid-binding Ig-like lectin 9 (Homo sapiens) (UniProt Q9Y336). Nature of the assay: Hs-Siglec9 ALPHAscreen SOP 20170721. The conditions noted are these: 10 µM.
The test system of a further assay is Trypanosoma cruzi. Briefly: Trypanosoma cruzi phosphomannomutase and mannose-1-phosphate guanylyltransferase assay. It is filed as functional. Conditions: 10 µM.
Assay [5] concerns the target T2, Arginase-2, mitochondrial (Homo sapiens) (UniProt P78540).
T2 sequence (whole entry): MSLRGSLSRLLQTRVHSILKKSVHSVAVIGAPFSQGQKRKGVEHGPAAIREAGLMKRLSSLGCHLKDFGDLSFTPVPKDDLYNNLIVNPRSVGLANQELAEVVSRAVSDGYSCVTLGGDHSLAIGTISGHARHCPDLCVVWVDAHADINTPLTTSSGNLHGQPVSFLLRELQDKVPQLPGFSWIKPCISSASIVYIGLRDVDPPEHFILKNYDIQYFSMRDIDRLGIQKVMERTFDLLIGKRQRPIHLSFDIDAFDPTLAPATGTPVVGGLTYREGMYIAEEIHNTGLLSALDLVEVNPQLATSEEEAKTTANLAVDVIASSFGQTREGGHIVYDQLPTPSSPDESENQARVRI
Briefly: in vitro enzyme assay to detect the production of urea directly proportional to the activity of Arginase II. Note: in the data most compounds retested in dose-response had high values. Format: functional. The conditions noted are these: 33.3 µM.

The target of assay [6] is T3, Proteasome subunit beta (Trypanosoma cruzi) (UniProt O96673).
T3 sequence (whole entry): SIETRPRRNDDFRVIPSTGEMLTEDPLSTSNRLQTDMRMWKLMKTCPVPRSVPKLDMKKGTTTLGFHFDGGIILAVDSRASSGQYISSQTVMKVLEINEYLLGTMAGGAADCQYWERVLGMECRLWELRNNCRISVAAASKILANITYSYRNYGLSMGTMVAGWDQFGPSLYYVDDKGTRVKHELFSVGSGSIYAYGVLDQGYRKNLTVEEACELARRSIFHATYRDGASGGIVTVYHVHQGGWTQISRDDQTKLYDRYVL
Nature of the assay: Trypanosoma cruzi proteasome chymotrypsin-like activity (TcProtChymo) assay. Note: in the data most compounds retested in dose-response had high values. It is filed as functional. Conditions: 9.37 µM.

The species named for another assay is Homo sapiens. Nature of the assay: To identify inhibition of the IFN signalling (Jak-Stat) pathway via expression of an eGFP reporter gene under the control of an IFN-stimulated response element (ISRE) containing MxA promoter. Format: functional. Conditions: 30 µM. In general terms: Reporter assays use an easily measured gene product as a stand-in for the process of interest.

The target of assay [7] is T4, Tyrosyl-tRNA synthetase, putative (Trypanosoma cruzi (strain CL Brener)) (UniProt Q4DSP6).
T4 sequence (whole entry): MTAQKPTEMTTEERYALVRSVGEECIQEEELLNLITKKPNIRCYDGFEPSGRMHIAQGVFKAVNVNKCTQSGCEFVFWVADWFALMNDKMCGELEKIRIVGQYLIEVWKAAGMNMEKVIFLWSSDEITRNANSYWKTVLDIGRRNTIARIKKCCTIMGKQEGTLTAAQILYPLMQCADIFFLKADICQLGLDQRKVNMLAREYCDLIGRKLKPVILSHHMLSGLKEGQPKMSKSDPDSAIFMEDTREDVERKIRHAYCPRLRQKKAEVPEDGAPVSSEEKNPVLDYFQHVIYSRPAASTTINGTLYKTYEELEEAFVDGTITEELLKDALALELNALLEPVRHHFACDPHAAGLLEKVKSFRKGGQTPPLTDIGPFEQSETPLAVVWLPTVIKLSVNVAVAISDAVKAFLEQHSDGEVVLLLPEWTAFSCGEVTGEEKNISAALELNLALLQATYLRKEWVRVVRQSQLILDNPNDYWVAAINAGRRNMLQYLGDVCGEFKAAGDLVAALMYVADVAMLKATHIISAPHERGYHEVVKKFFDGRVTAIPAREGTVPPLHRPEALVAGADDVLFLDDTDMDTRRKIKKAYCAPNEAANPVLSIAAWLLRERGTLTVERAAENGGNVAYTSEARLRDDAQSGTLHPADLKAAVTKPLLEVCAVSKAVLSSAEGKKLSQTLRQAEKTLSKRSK
Nature of the assay: Trypanosoma cruzi tyrosyl tRNA synthetase (TcYRS) _High Tyrosine SOP. Note: in the data most compounds retested in dose-response had high values. Format: functional. Conditions: 30 µM.

Assay [8] addresses T4, Tyrosyl-tRNA synthetase, putative (Trypanosoma cruzi (strain CL Brener)). Briefly: Trypanosoma cruzi tyrosyl tRNA synthetase (TcYRS) SOP. It is filed as functional. The conditions noted are these: 30 µM.
Assay [9] deals with Chromo domain-containing protein 1 (Saccharomyces cerevisiae (strain ATCC 204508 / S288c) (Baker's yeast)) (UniProt P32657). Nature of the assay: ScCHD-1 Enzyme Inhibition Assay. Note: in the data most compounds retested in dose-response had high values. Format: functional. Conditions: 30 µM.
Chain of Chromo domain-containing protein 1 (Saccharomyces cerevisiae (strain ATCC 204508 / S288c) (Baker's yeast)) (P32657 whole entry, the tested form may be a part): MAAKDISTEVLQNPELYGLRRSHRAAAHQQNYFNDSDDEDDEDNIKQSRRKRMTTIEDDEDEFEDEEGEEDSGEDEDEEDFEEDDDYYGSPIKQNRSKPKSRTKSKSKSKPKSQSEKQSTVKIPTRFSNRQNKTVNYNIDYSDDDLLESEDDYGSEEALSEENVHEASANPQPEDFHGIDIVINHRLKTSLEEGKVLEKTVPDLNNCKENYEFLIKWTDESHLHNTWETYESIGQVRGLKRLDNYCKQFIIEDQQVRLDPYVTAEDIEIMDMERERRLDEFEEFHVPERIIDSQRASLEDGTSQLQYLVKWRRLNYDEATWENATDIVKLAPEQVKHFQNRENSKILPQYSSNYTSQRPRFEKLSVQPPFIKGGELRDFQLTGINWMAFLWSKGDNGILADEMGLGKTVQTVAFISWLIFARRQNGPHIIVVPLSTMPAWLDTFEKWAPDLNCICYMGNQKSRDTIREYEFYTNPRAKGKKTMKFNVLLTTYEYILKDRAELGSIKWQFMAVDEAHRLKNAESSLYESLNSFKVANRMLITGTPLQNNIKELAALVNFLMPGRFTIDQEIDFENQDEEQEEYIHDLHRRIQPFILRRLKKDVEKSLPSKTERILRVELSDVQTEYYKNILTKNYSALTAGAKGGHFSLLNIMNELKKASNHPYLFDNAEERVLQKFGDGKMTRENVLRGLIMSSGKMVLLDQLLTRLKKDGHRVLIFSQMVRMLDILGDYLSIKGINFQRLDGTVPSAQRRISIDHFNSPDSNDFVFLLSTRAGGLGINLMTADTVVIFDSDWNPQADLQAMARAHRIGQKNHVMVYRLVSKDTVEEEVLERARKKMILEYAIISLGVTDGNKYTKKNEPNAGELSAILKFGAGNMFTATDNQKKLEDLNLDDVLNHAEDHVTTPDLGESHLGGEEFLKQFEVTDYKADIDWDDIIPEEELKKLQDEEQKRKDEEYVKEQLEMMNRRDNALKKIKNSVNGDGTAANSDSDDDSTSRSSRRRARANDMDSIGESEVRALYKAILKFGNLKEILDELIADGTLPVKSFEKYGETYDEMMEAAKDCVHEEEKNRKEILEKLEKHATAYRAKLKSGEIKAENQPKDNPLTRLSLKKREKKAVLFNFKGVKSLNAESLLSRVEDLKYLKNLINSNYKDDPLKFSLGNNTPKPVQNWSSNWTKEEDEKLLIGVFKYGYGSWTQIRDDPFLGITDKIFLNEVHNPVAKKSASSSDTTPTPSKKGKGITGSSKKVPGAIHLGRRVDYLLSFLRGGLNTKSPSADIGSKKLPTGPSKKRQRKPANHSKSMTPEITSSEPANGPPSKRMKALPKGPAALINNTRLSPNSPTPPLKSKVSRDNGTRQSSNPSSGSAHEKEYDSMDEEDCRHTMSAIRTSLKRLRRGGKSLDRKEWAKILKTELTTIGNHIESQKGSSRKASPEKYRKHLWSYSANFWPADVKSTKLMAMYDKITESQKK

Chain of Protein translocase subunit SecA (Escherichia coli (strain K12)) (P10408 whole entry): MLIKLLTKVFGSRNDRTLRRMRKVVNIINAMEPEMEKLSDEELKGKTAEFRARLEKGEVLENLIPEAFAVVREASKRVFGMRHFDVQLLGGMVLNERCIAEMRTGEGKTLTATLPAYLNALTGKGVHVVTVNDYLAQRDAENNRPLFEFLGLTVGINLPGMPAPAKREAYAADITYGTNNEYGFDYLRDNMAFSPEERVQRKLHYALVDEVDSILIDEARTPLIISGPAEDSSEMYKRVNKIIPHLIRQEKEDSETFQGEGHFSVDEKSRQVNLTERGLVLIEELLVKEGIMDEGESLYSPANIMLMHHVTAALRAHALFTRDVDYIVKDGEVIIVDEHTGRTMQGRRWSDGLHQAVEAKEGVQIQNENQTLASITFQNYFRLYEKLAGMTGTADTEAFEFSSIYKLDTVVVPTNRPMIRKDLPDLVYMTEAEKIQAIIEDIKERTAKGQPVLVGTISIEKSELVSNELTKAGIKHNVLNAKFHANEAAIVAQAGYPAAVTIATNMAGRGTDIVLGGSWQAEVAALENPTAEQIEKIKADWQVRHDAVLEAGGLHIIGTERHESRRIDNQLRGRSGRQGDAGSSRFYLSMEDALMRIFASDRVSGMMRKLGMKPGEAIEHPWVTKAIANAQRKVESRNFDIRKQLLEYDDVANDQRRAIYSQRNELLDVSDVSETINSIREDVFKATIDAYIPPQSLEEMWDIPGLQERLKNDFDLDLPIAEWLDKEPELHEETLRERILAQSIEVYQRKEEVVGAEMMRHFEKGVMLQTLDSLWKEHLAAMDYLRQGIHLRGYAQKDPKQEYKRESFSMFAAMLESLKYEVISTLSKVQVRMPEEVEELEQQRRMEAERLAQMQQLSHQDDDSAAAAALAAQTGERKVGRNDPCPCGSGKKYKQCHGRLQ
Chain of Sialic acid-binding Ig-like lectin 9 (Homo sapiens) (Q9Y336 whole entry): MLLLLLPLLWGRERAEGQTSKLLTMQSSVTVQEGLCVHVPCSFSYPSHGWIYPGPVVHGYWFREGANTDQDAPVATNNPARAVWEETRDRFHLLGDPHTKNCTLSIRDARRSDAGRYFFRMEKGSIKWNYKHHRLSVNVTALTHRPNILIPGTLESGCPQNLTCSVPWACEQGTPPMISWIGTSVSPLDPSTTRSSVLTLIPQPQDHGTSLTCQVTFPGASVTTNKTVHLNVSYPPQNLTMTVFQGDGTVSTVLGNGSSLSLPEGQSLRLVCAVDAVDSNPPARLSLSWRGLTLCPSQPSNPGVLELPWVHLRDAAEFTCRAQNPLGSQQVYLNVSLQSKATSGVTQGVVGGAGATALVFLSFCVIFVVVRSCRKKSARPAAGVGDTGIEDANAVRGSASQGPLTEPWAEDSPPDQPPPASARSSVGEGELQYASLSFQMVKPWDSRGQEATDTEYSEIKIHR

`O=C(Cc1ccccn1)N1C[C@@H]2CC[C@H](C1)N(Cc1ccccc1)C2=O`: the Percent Effect in assay [1] was -1.67%; in assay [2], 2.7%; in [3], 0.96%; in [4] it was 6.03%; in the assay on Trypanosoma cruzi, -4.05%; in assay [5], -4.29%. Further, the Percent Effect was 14.7% in [6]; 12% in the assay listed under Homo sapiens; 5.82% in assay [7]; 4.88% in [8]; -2.65% in assay [9].
For `CC1(C)Cc2ccccc2-c2nc(NCCO)[nH]c(=O)c21`, the Percent Effect in [1] is -5.03%; in assay [2] it was 13.2%; in assay [3], 56%; in assay [4], 4.58%; in the assay on Trypanosoma cruzi, -3.02%; in assay [5], 3.55%. Besides, the Percent Effect was 20% in assay [6]; 31.2% in the assay filed under Homo sapiens; 6.38% in [7]; 13% in assay [8]; -12.3% in assay [9].
Turning to `Cc1noc(C)c1C(=O)NCc1ccnc(OCC(F)(F)F)c1`, the Percent Effect in assay [1] is -3.23%; in assay [2] it was 26.3%; in [3], -1.27%; in assay [4] it was 0.107%; in the assay on Trypanosoma cruzi, 7.52%; in assay [5], 0%. The Percent Effect in [6] is 11.2%; in the assay filed under Homo sapiens, 10.2%; in assay [7] it was 7.35%; in assay [8] it was 9.76%; in assay [9], -11%.
Consider `CN(Cc1cccc(F)c1)C(=O)CN1CCCCC1Cn1cncn1` (stereo unspecified), for which the Percent Effect in assay [1] is -1.08%; in [2], -2.6%; in assay [3], -0.897%; in [4] it was 5.97%; with Trypanosoma cruzi, 1.08%; in assay [5], -4.14%. Moreover, the Percent Effect in [6] was 9.32%; in the assay filed under Homo sapiens it was -1.75%; in assay [7], 4.3%; in assay [8] it was -1.24%; in assay [9], -0.771%.
As for `Cc1nn(C)c(C)c1C1CCCN1C(=O)c1cnc2n[nH]c(C)c2c1` (stereo unspecified), the Percent Effect in assay [1] is -5.23%; in assay [2], 16.2%; in assay [3], -5.44%; in assay [4], 13.8%; in the assay on Trypanosoma cruzi, 5.66%; in assay [5], 0.554%. In addition, the Percent Effect in assay [6] was 0%; in the assay filed under Homo sapiens, 9.61%; in assay [7] it was 4.95%; in assay [8], 18.3%; in [9] it was -3.42%.
As to `NC(=O)C1CN(C(=O)Nc2ccccc2-c2cccs2)CCO1` (stereo unspecified), the Percent Effect was -6.75% in [1]; 18.9% in assay [2]; -3.93% in assay [3]; 20.2% in assay [4]; 5.66% in the assay on Trypanosoma cruzi; -2.4% in assay [5]. Also, the Percent Effect was -3.23% in assay [6]; 6.89% in the assay filed under Homo sapiens; 2.97% in [7]; 18.3% in assay [8]; -6.91% in assay [9].
For `Cc1nc(C)n(C2CCCN(C(=O)c3ccc(F)cc3F)C2)n1` (stereo unspecified), the Percent Effect is -3.45% in assay [1]; 0% in assay [2]; 0.572% in assay [3]; -0.68% in [4]; 2.73% with Trypanosoma cruzi; 24.6% in assay [5]. Further, the Percent Effect is 11.2% in assay [6]; -8.13% in the assay listed under Homo sapiens; 9.9% in assay [7]; 18.3% in assay [8]; -7.11% in assay [9].
Consider `CC(=O)N1CCN(C(=O)C(C)n2cncn2)CC1` (stereo unspecified), for which the Percent Effect was -3.75% in [1]; 8.86% in assay [2]; 5.62% in assay [3]; 3.27% in [4]; 1.13% in the assay with Trypanosoma cruzi; -1.5% in assay [5]. In addition, the Percent Effect was 10.3% in [6]; 1.42% in the assay filed under Homo sapiens; 5.21% in assay [7]; 12.7% in assay [8]; -21.9% in [9].
On to `Cc1ccsc1CN(Cc1ccccn1)CC(C)C`, for which the Percent Effect in [1] was -2.24%; in assay [2] it was 1.39%; in assay [3] it was -11.5%; in assay [4], 11.7%; in the assay with Trypanosoma cruzi it was 4.76%; in [5] it was 8.39%. For the same molecule, the Percent Effect in assay [6] was 8.95%; in the assay listed under Homo sapiens, -27.8%; in [7], 7.37%; in [8] it was 7.69%; in assay [9], -1.62%.
Regarding `c1ccc(Cn2cncn2)c(CNCC2CNc3ccnn3C2)c1` (stereo unspecified), the Percent Effect in assay [1] was 0.235%; in assay [2], 20.8%; in assay [3], -8.08%; in assay [4], 4.1%; in the assay with Trypanosoma cruzi it was 10.3%; in [5], 1.78%. The Percent Effect is 8.45% in assay [6]; 12.4% in the assay listed under Homo sapiens; 12.6% in assay [7]; 21.9% in [8]; -7.41% in [9].
For the molecule `COCCNC(=O)Cn1nc(C(C)C)c2cnn(C(C)(C)C)c2c1=O`, the Percent Effect is -2.65% in [1]; 5.48% in assay [2]; -1.93% in assay [3]; 5.56% in assay [4]; 3.72% with Trypanosoma cruzi; -1.36% in assay [5]. Further, the Percent Effect in assay [6] is 17.6%; in the assay filed under Homo sapiens, 15.1%; in [7] it was 8.6%; in [8], 15%; in [9], -6.24%.
